Reference: PubChem BioAssay AID504651 (National Center for Advancing Translational Sciences (NCATS), 2011)
Hit rate of the full screen: of about 360,000 compounds, about 130 (0.036%) were called active. Shown is part of a subset that was picked to be rich in actives. Unmarked numbers belong to inactive results. No stated cut-off is given here; in the data, active means potentiation above about 30%; inactive means the rest.

Target: D(1A) dopamine receptor (Homo sapiens) (UniProt P21728)
Assay: Potentiators of Human D1 Dopamine Receptor: qHTS; further: 0% is about no effect
Conditions: HEK293 TREx D1 cells, calcium flux, dopamine EC20 potentiation; at 10 µM; stronger effect = higher value
Text: Dopamine receptors (DARs) are involved in the etiology and/or therapy of a number of neuropsychiatric and endocrine disorders. For instance, all receptor-based antiparkinsonian drugs work via stimulating the D1 DAR subtype whereas all FDA-approved antipsychotic agents are antagonists of this receptor. […] There are three different types of allosteric modulators that we are seeking, two of which will stimulate or augment receptor signaling, allosteric agonists and potentiators, while the third, allosteric antagonists, will attenuate receptor signaling. The present primary screening assay measures compound potentiation of an EC20 dopamine response by tracking calcium flux in a […], inducible Hek293 Trex D1 cell line.
NIH Chemical Genomics Center [NCGC]
NIH Molecular Libraries Probe Centers Network [MLPCN]
Assay Submitter (PI): David Sibley
Freshly passaged cells are plated in 1536 well black, clear bottom plates at a density of 4000 cells/well in 3 ul of complete media containing 1x tetracycline inducer. After an overnight incubation at 30 C in 5% CO2, cells are loaded with 2 ul of the no wash Calcium Assay Kit (ABD Bioquest) and incubated at room temperature for 30 to 90 minutes. A 10 cycle (1 second/cycle) baseline measurement is taken and then the FDSS online 1536 pintool delivers 23 nl of compound library (as well as dopamine controls) to the plate. The plate is measured for kinetically at 1 cycle/sec for 180 seconds and is considered to be the agonist portion of the assay (eg, compounds which activate a positive calcium response during this portion are flagged as potential agonists). Following the 180 second read, 1 ul of an EC20 of dopamine is delivered by an onboard pipette head. Measurements are taken kinetically for an additional 180 seconds.

Chain of D(1A) dopamine receptor (Homo sapiens) (P21728 whole entry, looked up): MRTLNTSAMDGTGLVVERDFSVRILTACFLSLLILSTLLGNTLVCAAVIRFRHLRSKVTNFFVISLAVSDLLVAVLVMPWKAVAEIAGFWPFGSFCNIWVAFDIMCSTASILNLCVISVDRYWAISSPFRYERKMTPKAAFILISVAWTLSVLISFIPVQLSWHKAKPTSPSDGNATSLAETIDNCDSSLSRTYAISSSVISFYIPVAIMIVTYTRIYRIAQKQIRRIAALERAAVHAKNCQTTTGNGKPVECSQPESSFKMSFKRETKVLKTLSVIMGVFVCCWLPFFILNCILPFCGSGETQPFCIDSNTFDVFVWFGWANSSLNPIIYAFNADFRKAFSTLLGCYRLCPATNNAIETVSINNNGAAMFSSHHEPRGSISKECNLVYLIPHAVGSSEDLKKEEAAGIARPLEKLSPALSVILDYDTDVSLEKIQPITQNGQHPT

SMILES | potentiation
O=C(NCc1nnc(C(=O)Nc2ccc(C(F)(F)F)cc2Cl)o1)c1ccccc1 | -8.2%
O=C(COc1ccccc1)NCc1ccc2c(c1)CCN2C(=O)c1ccc(F)cc1 | -2.1%
COc1ccc(N2C(=O)CS(=O)(=O)C23C(=O)N(Cc2ccc(C)cc2)c2ccccc23)cc1Cl (configuration not stated) | -6.6%
N#CN1CCC(NC(=O)c2ccc(F)cc2)CC1 | -0.05%
Nn1c(SCC(=O)NC(=O)NC2CCCC2)nnc1-c1ccccc1F | -9.3%
O=C(c1ccc2c(c1)N(Cc1ccc(Cl)cc1)C(=O)c1ccccc1S2(=O)=O)N1CCCCC1 | -1.9%
Cc1ccc(C2CCN(C(=O)c3cnn(-c4ccccc4Cl)c3C3CCN(C(=O)OC(C)(C)C)CC3)C2)cc1 (configuration not stated) | 2%
CCOc1ccccc1NC(=O)CSc1ncc(S(=O)(=O)c2ccc(C(C)(C)C)cc2)c(=O)[nH]1 | 2.25%
O=C(CCCn1c(=O)c2cccn2c2cccnc21)NCc1ccc(F)cc1 | -4.5%
O=C(CNC(=O)c1ccc(Cl)c(C(F)(F)F)c1)OC(C(=O)Nc1cc(C(F)(F)F)ccc1Cl)c1ccccc1 (configuration not stated) | 1.3%
Cc1ccc(C(=O)NC2CCN(C#N)CC2)cc1 | -6.15%
CCc1ccc(CN(Cc2ccco2)C(=O)c2ccccc2Cl)cc1 | -2.55%
Nn1c(SCC(=O)NC2CCCC2)nnc1-c1ccccc1F | -7.1%
Cc1ccc(C)c(CNC(=O)c2cc3ccccn3n2)c1 | -6.6%
CCc1ccccc1NC(=O)CSc1nnc(-c2ccccc2)c(-c2ccccc2)n1 | 1%
COc1ccc([N+](=O)[O-])cc1-c1nc2ccccc2nc1-c1ccccc1 | 30.4% (active)
Cc1cc(C)c2oc(C(=O)Nc3c(C(=O)Nc4ccccc4)oc4ccccc34)cc(=O)c2c1 | 0.8%
Cc1cccc(C)c1-n1ncc(C(=O)NCCCN2CCCCC2)c1C1CCN(C(=O)OC(C)(C)C)CC1 | 31.8% (active)
Cc1ccc(SCC(=O)Nc2ccc3oc(-c4ccccc4F)nc3c2)cc1 | -1.1%
COCCNC(=O)c1ccc2c(c1)N=C(C)c1cc(C)ccc1S2 | 0.1%
COc1ccc([N+](=O)[O-])cc1C1NN=C(c2cccc3ccccc23)S1 (configuration not stated) | 0.861%
Cc1onc(-c2ccc(F)cc2F)c1C(=O)Nc1cccc(C(F)(F)F)c1 | 0.65%
